# Test results taken from PubChem BioAssay (EPA / NIEHS).
# Activity calls are given as the source filed them. Rule for the calls: active = hit-call score of the fitted dose curve at least 0.9, where 1 is the maximum; inactive = score below 0.9.
# Columns and labels:
# [1] = read-out: Interferon-gamma inducible Protein 10 (IP10), CXCL10 (gene 3627); assay: BSK_hDFCGF_IP10: BioMAP Diversity Plus: hDFCGF Assay for Interferon-gamma inducible Protein 10 (IP10) Biomarker Activity (AID 2283053); settings: primary human foreskin fibroblasts; actives raise or lower the signal
# In short: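 Primary human foreskin fibroblasts exposed to chemicals for 24 h. IP-10 measured by ELISA; changes fitted bidirectionally against DMSO baseline.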
# [2] = read-out: Urokinase-type plasminogen activator receptor (uPAR), PLAUR (gene 5329); assay: BSK_CASM3C_uPAR: BioMAP Diversity Plus: CASM3C Assay for Urokinase-type plasminogen activator receptor (uPAR) Biomarker Activity (AID 2283054); settings: primary human coronary artery smooth muscle cells; actives raise or lower the signal;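 note: cell-surface uPAR protein level quantified by ELISA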
# [3] = read-out: Vascular cell adhesion molecule 1 (VCAM1), VCAM1 (gene 7412); assay: BSK_CASM3C_VCAM1: BioMAP Diversity Plus: CASM3C Assay for Vascular cell adhesion molecule 1 (VCAM1) Biomarker Activity (AID 2283055); settings: primary human coronary artery smooth muscle cells; actives raise or lower the signal;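 note: VCAM-1 protein level quantified by ELISA on the cells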
# [4] = read-out: Collagen III, COL3A1 (gene 1281); assay: BSK_hDFCGF_CollagenIII: BioMAP Diversity Plus: hDFCGF Assay for Collagen III Biomarker Activity (AID 2283056); settings: primary human foreskin fibroblasts; actives raise or lower the signal
# In short: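 Cells: human foreskin fibroblasts, primary. Dosing followed by 24 h incubation, then ELISA for collagen III. Both increases and decreases scored relative to DMSO.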
# [5] = read-out: Epidermal growth factor receptor (EGFR), EGFR (gene 1956); assay: BSK_hDFCGF_EGFR: BioMAP Diversity Plus: hDFCGF Assay for Epidermal growth factor receptor (EGFR) Biomarker Activity (AID 2283057); settings: primary human foreskin fibroblasts; actives raise or lower the signal
# In short: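 Primary human foreskin fibroblasts (hDFCGF system), sampled 24 h after dosing; EGFR quantified by ELISA. Bidirectional fit relative to DMSO baseline; SRB total-protein staining in parallel cultures for cytotoxicity.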
# [6] = read-out: Interleukin-8 (IL8), CXCL8 (gene 3576); assay: BSK_hDFCGF_IL8: BioMAP Diversity Plus: hDFCGF Assay for Interleukin-8 (IL8) Biomarker Activity (AID 2283058); settings: primary human foreskin fibroblasts; actives raise or lower the signal
# In short: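 IL-8 levels from compound-treated primary human fibroblasts were read by ELISA at 24 h, with DMSO serving as baseline for bidirectional fitting.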
# [7] = BSK_hDFCGF_Proliferation: Cell Proliferation Assessment in the BioMAP Diversity Plus: hDFCGF Assay (AID 2283059); settings: primary human foreskin fibroblasts;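 note: curves fitted for both rise and fall of signal versus DMSO baseline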
# In short: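 Total protein read at 560 nm after 0.1% SRB staining of TCA-fixed human skin fibroblasts, […]. Activity is fitted in both directions relative to DMSO as baseline.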
# [8] = read-out: Macrophage colony-stimulating factor (MCSF), CSF1 (gene 1435); assay: BSK_hDFCGF_MCSF: BioMAP Diversity Plus: hDFCGF Assay for Macrophage colony-stimulating factor (MCSF) Biomarker Activity (AID 2283060); settings: primary human foreskin fibroblasts; actives raise or lower the signal
# In short: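 M-CSF levels, determined by ELISA, are taken at 24 h after dosing human skin fibroblasts. Responses in either direction are fitted with DMSO serving as the baseline.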
# [9] = BSK_hDFCGF_SRB: Viability Assessment in the BioMAP Diversity Plus: hDFCGF Assay (AID 2283061); settings: primary human foreskin fibroblasts;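 note: cells exposed to compound for 24 h before the read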
# In short: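 Cells were dosed with test chemical, cultured 24 h, fixed with 10% TCA, then stained with 0.1% SRB and read at 560 nm. The fibroblasts were human foreskin primary cells, and DMSO served as baseline.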
# [10] = read-out: TIMP metallopeptidase inhibitor 1 (TIMP1), TIMP1 (gene 7076); assay: BSK_hDFCGF_TIMP1: BioMAP Diversity Plus: hDFCGF Assay for TIMP metallopeptidase inhibitor 1 (TIMP1) Biomarker Activity (AID 2283062); settings: primary human foreskin fibroblasts; actives raise or lower the signal
# In short: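 Fibroblasts from human foreskin are treated with test chemical and harvested at 24 h. TIMP-1 is quantified by ELISA, and gain or loss of signal is scored against DMSO.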
SMILES,outcome [1],outcome [2],outcome [3],outcome [4],outcome [5],outcome [6],outcome [7],outcome [8],outcome [9],outcome [10],AC50 [1],AC50 [2],AC50 [3],AC50 [4],AC50 [5],AC50 [6],AC50 [7],AC50 [8],AC50 [9],AC50 [10]
CCc1ccc(CCOc2ccc(CC3SC(=O)NC3=O)cc2)nc1 (stereo not given),inactive,inactive,inactive,inactive,inactive,inactive,inactive,inactive,inactive,inactive,,,,,,,,,,
CC(C)(C)c1ccc(O)c(C(C)(C)C)c1,,,,,,,,,,,10.1 µM (active),7.58 µM (active),29.1 µM (active),8.81 µM (active),13.2 µM (active),12.5 µM (active),11.4 µM (active),8.8 µM (active),11.9 µM (active),11.5 µM (active)
C#C[C@]1(O)CC[C@H]2[C@@H]3CCC4=CC(=O)CC[C@@H]4[C@H]3CC[C@@]21C,inactive,inactive,inactive,inactive,inactive,inactive,inactive,inactive,inactive,inactive,,,,,,,,,,
O=c1c(-c2ccc(O)cc2)coc2cc(O)ccc12,inactive,inactive,inactive,inactive,inactive,inactive,inactive,inactive,inactive,inactive,,,,,,,,,,
CC[C@H](c1ccc(O)cc1)[C@@H](CC)c1ccc(O)cc1,,inactive,,,inactive,,,,,inactive,24.1 µM (active),,27.4 µM (active),15.1 µM (active),,37.8 µM (active),18.8 µM (active),29.7 µM (active),30.4 µM (active),
CCCCCCCCOC(=O)CCCCCCCCC(=O)OCCCCCCCC,inactive,inactive,inactive,inactive,inactive,inactive,inactive,inactive,inactive,inactive,,,,,,,,,,
CCCCC(CC)COC(=O)CCCCC(=O)OCC(CC)CCCC (stereo not given),inactive,inactive,inactive,inactive,inactive,inactive,inactive,inactive,inactive,inactive,,,,,,,,,,
COCC(C)O (stereo not given),inactive,inactive,inactive,inactive,inactive,inactive,inactive,inactive,inactive,inactive,,,,,,,,,,
CCCOc1sc(C(=O)N2CCC(c3cc(CN)ccc3F)CC2)c(C)c1Br,,,,,,,,,,,10.4 µM (active),8.94 µM (active),18.6 µM (active),7.98 µM (active),5.12 µM (active),7.73 µM (active),3.1 µM (active),6.92 µM (active),6.53 µM (active),10.6 µM (active)
COCC(C)OCC(C)O (stereo not given),inactive,inactive,inactive,inactive,inactive,inactive,inactive,inactive,inactive,inactive,,,,,,,,,,
OC1CCCCC1,inactive,inactive,inactive,inactive,inactive,inactive,inactive,inactive,inactive,inactive,,,,,,,,,,
COC(=O)CCCCC(=O)OC,inactive,inactive,inactive,inactive,inactive,inactive,inactive,inactive,inactive,inactive,,,,,,,,,,
CCC(C)(C)C1CCC(O)CC1 (stereo not given),inactive,inactive,inactive,inactive,inactive,inactive,inactive,inactive,inactive,inactive,,,,,,,,,,
CC(=O)NC1(c2cccc(F)c2)CCN(CC[C@@]2(c3ccc(Cl)c(Cl)c3)CN(c3ccccc3)C(=O)CO2)CC1,,,inactive,,inactive,,,,,,28.2 µM (active),16.6 µM (active),,6.66 µM (active),,25.9 µM (active),13.4 µM (active),24.5 µM (active),24.5 µM (active),26.7 µM (active)
CCC(=C(c1ccc(O)cc1)c1ccc(OCCN(C)C)cc1)c1ccccc1,,,,,inactive,,,,,,10.5 µM (active),20.3 µM (active),22.3 µM (active),7.58 µM (active),,12.8 µM (active),4.77 µM (active),10.2 µM (active),10.7 µM (active),12.1 µM (active)
CCCCCCCCCCCCCC[N+](C)(C)C,,,,,,,,,,,5.92 µM (active),5.05 µM (active),9.9 µM (active),1.59 µM (active),4.98 µM (active),14.1 µM (active),1.05 µM (active),2.81 µM (active),5.22 µM (active),5.39 µM (active)
CCCCCCCCCCCCCCCS(=O)(=O)Oc1ccccc1,inactive,inactive,inactive,inactive,inactive,inactive,inactive,inactive,inactive,inactive,,,,,,,,,,
